Consider 77 molecules from PubChem BioAssay AID1645887 (National Center for Advancing Translational Sciences (NCATS), 2021).

“And” between values parts separate entries of the source, which are not always exact repeats. Equal entries are not always repeated. The campaign covered roughly 16,000 compounds. About 40 (0.2%) were called active. Roughly 1% stayed inconclusive and do not appear here. The sample holds actives, similar compounds and a random draw of the others, so the mix is not that of the screen. Values without a mark were called inactive. Calls come from the whole dose curve; as a rule, active = well fitted activation curve with a large enough effect; inconclusive = small, poorly fitted or top-dose-only effect, or another doubt; inactive = no such curve, though single readings can be large or run the other way.
% is set by controls: 0 for no effect and ±100 for the full control effect; potency is the fitted concentration of half-maximal effect.

Rap guanine nucleotide exchange factor 4 (Homo sapiens), sequence (Q8WZA2 whole entry, looked up): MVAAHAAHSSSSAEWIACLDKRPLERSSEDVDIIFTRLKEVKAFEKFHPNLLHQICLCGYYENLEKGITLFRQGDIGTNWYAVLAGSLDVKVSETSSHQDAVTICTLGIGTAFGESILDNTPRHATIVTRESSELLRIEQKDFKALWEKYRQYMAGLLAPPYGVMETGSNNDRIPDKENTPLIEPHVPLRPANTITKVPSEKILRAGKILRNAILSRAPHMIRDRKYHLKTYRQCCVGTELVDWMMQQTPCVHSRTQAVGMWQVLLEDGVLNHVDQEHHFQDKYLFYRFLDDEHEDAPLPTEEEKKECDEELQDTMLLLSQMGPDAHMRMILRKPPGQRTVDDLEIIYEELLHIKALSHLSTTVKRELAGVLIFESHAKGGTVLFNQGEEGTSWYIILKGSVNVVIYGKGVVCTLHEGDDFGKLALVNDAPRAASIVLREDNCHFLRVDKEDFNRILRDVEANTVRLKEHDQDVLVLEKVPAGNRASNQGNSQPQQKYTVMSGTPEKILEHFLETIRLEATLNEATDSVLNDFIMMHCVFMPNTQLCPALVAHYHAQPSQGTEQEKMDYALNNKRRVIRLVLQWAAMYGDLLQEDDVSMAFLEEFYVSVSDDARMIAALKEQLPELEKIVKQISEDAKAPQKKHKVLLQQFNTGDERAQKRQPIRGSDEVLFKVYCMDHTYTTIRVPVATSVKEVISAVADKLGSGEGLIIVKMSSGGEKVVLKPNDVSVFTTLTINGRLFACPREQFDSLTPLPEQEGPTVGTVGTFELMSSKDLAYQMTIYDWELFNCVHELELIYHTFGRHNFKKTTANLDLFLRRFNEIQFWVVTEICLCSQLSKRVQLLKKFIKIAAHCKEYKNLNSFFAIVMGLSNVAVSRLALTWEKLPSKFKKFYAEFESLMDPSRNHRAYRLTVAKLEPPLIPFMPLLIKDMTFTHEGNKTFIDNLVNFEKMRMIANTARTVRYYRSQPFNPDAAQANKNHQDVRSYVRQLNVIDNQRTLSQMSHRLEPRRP

The test has as its target Rap guanine nucleotide exchange factor 4 (Homo sapiens) (UniProt Q8WZA2). Nature of the test: Validation qHTS for agonist of cAMP-regulated guanine nucleotide exchange factor 4 (EPAC2).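 For activation: exchange makes BODIPY-GDP fluorescence drop when released from Rap1B; series mostly up to about 150 µM.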 As to conditions: EPAC2 Rap1B BODIPY-GDP exchange, fluorescence; activation: stronger effect = higher value. An excerpt:
Principle Investigator: Xiaodong Cheng Ph.D.
The University of Texas Medical Branch, […], TX
In multi-cellular eukaryotic organisms, the effects of cAMP are transduced by two ubiquitously-expressed intracellular cAMP receptors, the classic protein kinase A/cAMP-dependent protein kinase (PKA/cAPK) and the more recently discovered exchange protein directly activated by cAMP/cAMP-regulated guanine nucleotide exchange factor (EPAC/cAMP-GEF). Both PKA and EPAC are ubiquitously expressed in all tissues, and an increase in intracellular cAMP levels will lead to the activation of both PKA and EPAC. Therefore, careful dissections of the individual role and relative contribution of EPAC and PKA within the overall cAMP signaling in various model systems are critical for further elucidating the mechanism of cAMP signaling. To date no EPAC-specific antagonists and agonist, as well as isoform-specific agonists have been reported, and developing EPAC-specific pharmacological probes to determine the physiological functions that EPAC play in the overall cAMP-mediated signaling remains a major challenge within the research field. Furthermore, identified regulators of EPAC may lead to new mechanism-based therapeutic strategies specifically targeting the EPAC / cAMP-signaling components as EPAC has been implicated to play important roles in major human pathological conditions such as diabetes, heart disease, and cancer.
This qHTS will be used to screen the Molecular Libraries Small Molecule Repository (MLSMR) as a concentration-titration series using the NCGC unique quantitative screening (qHTS) platform to find activators for EPAC1. In addition, this assay will also be used as a counterscreen for the EPAC2 qHTS. This fluorescent based assay is developed and validated for EPAC1 that measures exchange using EPAC effector Rap1 complex with BODIPY-GDP, a GDP analog with a tethered fluorophores. Activators are identified by monitoring the change in fluorescence signal as the exchanged free BODIPY-GDP has a reduced fluorescence compared to Rap1-bound BODIPY-GDP. Increase in signal (activation) is the desired outcome for the EPAC1 agonist while no activity in this assay is desired for the EPAC2 agonist counterscreen.
[1] de Rooij, J., Zwartkruis, F. J., Verheijen, M. H., Cool, R. H., Nijman, S. M., Wittinghofer, A., and Bos, J.L. (1998) Nature 396, 474-477.
Briefly, three uL of reagents (100 nM EPAC2, 250 nM RAP1B-BODIPY-GDP, 50 uM GDP) were dispensed into a 1536-well Greiner black solid-bottom medium binding assay plate. Controls and test compounds (23 nL) were transferred to the plate via a Kalypsys pin tool equipped with a 1536-pin array. The plates were centrifuged at 1,000 rpm for 15 seconds followed by 5 minute incubation at room temperature. The assay plates were read at 5 minute intervals for 30 minutes in the ViewLux plate reader using 480nm excitation and 540nm emission filters. The results were normalized to the agonist positive control of 6.5 mM cAMP.
A general note: In qHTS, concentration-response curves come from the screen itself.
As for `O=C(O)[C@@H]1CN[C@@H](C(=O)O)C1`, the activation is 11.8%. Still for that read-out and setting: the same measure for `CCOC(=O)c1c[nH]c2cc(OCC(C)C)c(OCC(C)C)cc2c1=O`: -9.73%; for `CC1=CC(=O)c2ccccc2C1=O`: -29.9%. On the same count and under the same terms, for `COC(=O)C(O)C1C(C)(C)C(OC(C)=O)C2CC3=C4CC(=O)OC(c5ccoc5)[C@]4(C)CCC3[C@@]1(C)C2=O` (some centres not stated) the value was -10.7%. Consider `COC(=O)C1C(O)CC[C@H]2CN3CCc4c([nH]c5ccccc45)C3C[C@H]12` (some centres not stated), for which the activation was 2.5%. In the case of `CNS(=O)(=O)Cc1ccc2[nH]cc(CCN(C)C)c2c1`, the activation was -28%. Same read-out and setting: for `COc1ncc2nc(C)c(=O)n(Cc3cccs3)c2n1` the value was -6.26%.

For the molecule `Clc1cccc[n+]1CCc1ccccc1`, the activation is -40.7%.

For `CN(C)C(=O)c1ccc(-c2cc(NCc3cccs3)ncn2)cc1`, the activation was -16.8%.

Consider `Cc1cnc(-n2ncc(C(=O)NCc3ccccn3)c2C2CC2)nc1-c1cccs1`, for which the activation was -5.87%. Same read-out and setting: for `COCCn1c(=O)c(-c2ccc(F)cc2)nc2cnc(Nc3cccc(OC)c3)nc21` the value was 6.42%; for `CCN(CC)CCCC(C)Nc1ccnc2cc(Cl)ccc12` (configuration not stated), -8.87% and 0.526% and -22.7%; for `N#Cc1ccccc1-c1ccc2ncnc(NCc3ccccc3)c2c1`, -0.93%.

Regarding `Nc1cc(N)cc(N)c1`, the Potency was 50.1 µM (active). With `COc1cccc(-c2nc(N3CCN(C)CC3)c3ccccc3n2)c1`, the activation is -6.1%. Same read-out and setting: for `Nc1ccc2nc[nH]c2c1` the value was -7.36%; for `O=C1[C@H](Cc2ccccc2)NC/C=C\C[C@@H](c2ccc(Cl)cc2)N1Cc1ccccc1`, -43%. On the same count and under the same terms, for `C[C@@H]1CN(Cc2ccc3c(c2)CN(Cc2cccc4c2OCO4)CCO3)C[C@H](C)O1` the value was -2.91%; for `Cc1cnc2ccccc2c1/C=C/c1ccc(N(C)C)cc1`, 20.8%; for `CCCCCCCCCCCCCCCCCCN(CCCCCCCCCCCCCCCCCC)c1ccc(/C=C/c2ccnc3ccccc23)cc1`, -21.8%.

In the case of `Nc1cc(-c2ccncc2)c[nH]c1=O`, the Potency was 100 µM (active). For the molecule `CN(C)c1ccc(/C=C/c2c3c(nc4ccccc24)CCCC3)cc1`, the Potency is 44.7 µM (active). For `CC[C@@]1(O)C[C@H](O[C@H]2C[C@H](N(C)C)[C@H](O[C@H]3C[C@H](O)[C@H](O[C@H]4CCC(=O)[C@H](C)O4)[C@H](C)O3)[C@H](C)O2)c2c(cc3c(c2O)C(=O)c2c(O)cccc2C3=O)[C@H]1C(=O)OC`, the activation is 26%.

On to `O=C(c1cccc(F)c1)N1CCC2(CC1)CN(c1ccccc1)C2`, for which the activation was 4.44%. Same read-out and setting: for `COc1ccccc1C1CN(CCNC(=O)c2ccc3c(c2)OCCO3)Cc2ccccc2O1` (configuration not stated) the value was 10.6%. On the same count and under the same terms, the same measure for `C=C1CCC(OC(C)=O)/C(C)=C/CC2[C@H]1CC2(C)C` (some centres not stated): -15.7%. On the same count and under the same terms, for `CN(C)Cc1ccccc1-c1cncnc1Nc1ccncc1` the value was 2.36%; for `CCNc1ncc2nc(-c3ccccc3)c(=O)n(CCc3ccccc3)c2n1`, 4.35%.

In the case of `CC(=O)NCC(=O)NCC1Cc2cc(C)cc(-c3ccccn3)c2O1` (configuration not stated), the activation was 0.493%. Still for that read-out and setting: the same measure for `COc1ccccc1CN1[C@@H](CC(=O)O)c2ccccc2S1(=O)=O`: -19.4%. On to `CN(C)c1ccc(/C=C/c2ccc3cc(N(C)C)ccc3n2)cc1`, for which the activation was 0.661%. For the molecule `COC(=O)C1[C@H]2SC(C)(C)C(C(=O)OC)N2C(=O)N1Cc1ccccc1` (some centres not stated), the activation is -17.5%. Regarding `CC(=O)Oc1ccc2c(c1)CC[C@@H]1[C@@H]2CC[C@]2(C)[C@@H](O)CC[C@@H]12`, the Potency is 44.7 µM (active). As to `CCNc1ncc2nc(-c3cccs3)c(=O)n(CCc3ccccc3)c2n1`, the activation was -14%.

Take `Nc1ccc(O)cc1`: the activation was 25.8% and 23.8%.

With `O=C(NCc1nnc2n1CCN(C(=O)c1cccc(Cl)c1)CC2)C1CC1`, the activation was -2.97%. Same read-out and setting: for `COCc1ccc(CN2CCOc3c(O)cc(-c4cc(C)c5ccc(F)cc5n4)cc3C2)o1` the value was 8.6%; for `OCC1OC(n2cnc3c(Cl)nc(Cl)nc32)C(O)C1O` (configuration not stated), -15.7%. Take `COc1cc(N)c(N)cc1OC`: the activation is -7.59%. As for `Cc1cccc(CNc2nc(-c3ccc4c(c3)OCO4)nc3ccccc23)c1`, the activation is 5.64%. Take `CCNc1ncc2nc(-c3cccs3)c(=O)n(CCC#N)c2n1`: the Potency is 50.1 µM (active). As for `COc1c(O)cc2c(=O)oc3c(OC)c(O)cc4c(=O)oc1c2c34`, the activation is -13.8%.

On to `OC(CN1CCCCC1)c1cc(-c2ccccc2)on1` (configuration not stated), for which the activation is 8.32%. On the same count and under the same terms, the same measure for `COc1ccc(N2C(=O)[C@@H]3C[C@H]2CN3Cc2ccc3nccnc3c2)cc1Cl`: -3.06%. Take `CC(C)CN1CCC2(CC1)CCN(C(=O)c1ccco1)CC2`: the activation was -7.83%. As to `Cc1cccc(N(C)C(=S)Oc2ccc3c(c2)CCC3)c1`, the activation is 13.3%. Same read-out and setting: the same measure for `CO[C@H]1[C@H](NC(=O)c2ccco2)c2ccccc2C12CCN(Cc1cnc(N(C)C)s1)CC2`: -21.4%. The same measure, in the same setting: the same measure for `CN1CCN(c2ncc3nc(CCc4ccccc4)c(=O)n(Cc4cccs4)c3n2)CC1`: 14.9%; for `COc1cc(CN2CCOc3ccc(C(O)c4cccnc4)cc3C2)cc(OC)c1` (configuration not stated): -13.6%. The same measure, in the same setting: for `CN(C)c1ccc(/C=C/c2ccnc3ccccc23)cc1[N+](=O)[O-]` the value was -6.84%; for `COc1cc(/C(C)=C/c2ccccc2)c2c(c1)oc1ccccc12`, -19%. As to `Cc1cnc(SCCN2CCOCC2)nc1C1CCCN(C(=O)c2cccc3c(C)c(C)[nH]c23)C1` (configuration not stated), the activation was -5.56%.

On to `Cc1noc(C)c1-c1nccc(NC2CC2)n1`, for which the activation is -2.86%.

For the molecule `Cc1cc2nc3c(=O)[nH]c(=O)nc-3n(C[C@H](O)[C@H](O)[C@H](O)CO)c2cc1C`, the Potency was 79.4 µM (active) and 100 µM (active).

Regarding `Cc1cc(N(C)C)cc(C)c1/C=C/c1cc[n+](C)c2ccccc12`, the activation was -16.7%.

Consider `CCCCCCCCCC[n+]1ccc(/C=C/c2c[nH]c3ccccc23)c2ccccc21`, for which the activation is -5.9%. Turning to `Cc1c(C(=O)NCc2ccco2)cnn1-c1ncc2c(n1)-c1ccccc1CC2`, the activation is -0.162%. Still for that read-out and setting: the same measure for `Clc1ccc[n+](CCCCC[n+]2cccc(Cl)c2)c1`: -27.9%. Take `CCCN1CCC(=O)N([C@H](CSc2ccccc2)c2ccccc2)CC1`: the activation was -10.4%. On the same count and under the same terms, the same measure for `CN(Cc1ccco1)c1ncnc2ccc(-c3ccccc3C(F)(F)F)cc12`: -4.16%. On to `O=C(O)CCC(=O)OC[C@@H](NC(=O)C(Cl)Cl)C(O)c1ccc([N+](=O)[O-])cc1` (some centres not stated), for which the activation was -9.09%.

For the molecule `O=C1CCNCCN1[C@H](CO)c1ccccc1`, the activation was -16.1%. `COC(=O)CC[C@H](N)C(=O)O`: the activation is -14%. `CC(=O)N[C@@H]1C(O[C@H]2O[C@H](C(=O)O)C(O)[C@H](O)[C@H]2O)[C@H](O)[C@@H](CO)O[C@H]1O[C@@H]1C(C(=O)O)O[C@@H](O[C@H]2[C@H](O)[C@@H](CO)OC(O)[C@@H]2NC(C)=O)[C@H](O)[C@H]1O` (some centres not stated): the activation was -11.1%. The same measure, in the same setting: the same measure for `C=CCN1[C@@H](Cc2ccccc2)COCCS1(=O)=O`: -11.2%. As to `O.O.O.O.O.O.O.O=S(=O)([O-])[O-].[Co+2]`, the activation was -48.9%. With `CN(CCO)C(=O)c1cn(C2CCCN(Cc3ccc(C(F)(F)F)cc3)C2)nn1` (configuration not stated), the activation is -15.8%. Still for that read-out and setting: the same measure for `Cc1cc2c(c(-c3cnccn3)c1)OC(CNC(=O)c1cc(Cl)ccc1F)C2` (configuration not stated): 5.25%; for `O=C(NCc1ccncc1)c1cnn(-c2nccc(-c3cccs3)n2)c1C1CC1`: -7.47%. With `CC(=O)O[C@H]1C[C@H]2CC[C@@H]3[C@H]4C[C@@H]([N+]5(C)CCCCC5)[C@@H](OC(C)=O)[C@]4(C)CC[C@@H]3[C@@]2(C)C[C@@H]1[N+]1(C)CCCCC1`, the activation was -8.62%.

For the molecule `Cc1cc2nc3c(=O)[nH]c(=O)nc-3n(C[C@H](O)[C@H](O)[C@H](O)COP(=O)(O)OP(=O)(O)OC[C@H]3O[C@@H](n4cnc5c(N)ncnc54)[C@H](O)[C@@H]3O)c2cc1C`, the Potency was 89.1 µM (active). The same measure, in the same setting: the same measure for `COc1cccc2c1C(=O)c1c(O)c3c(c(O)c1C2=O)C[C@@](O)(C(C)=O)C[C@@H]3O[C@H]1C[C@H](N)[C@H](O)[C@H](C)O1`: 100 µM (active).

`CC(=O)Oc1ccc2c(c1)CCC1C2CC[C@]2(C)C(OC(C)=O)CCC12` (some centres not stated): the activation was -1.9%. Same read-out and setting: for `Nc1ncnc2c1ncn2[C@@H]1O[C@H](COP(=O)(O)OP(=O)(O)OP(=O)(O)OP(=O)(O)OC[C@@H]2O[C@H](n3cnc4c(N)ncnc43)[C@@H](O)[C@H]2O)[C@@H](O)[C@H]1O` the value was 12.8% and -62.2%. Turning to `C[n+]1c2cc(N)ccc2cc2ccc(N)cc21` (tested in a mixture with another compound), the Potency was 22.4 µM (active).

Consider `OCCN(CCO)c1nc(N2CCCCC2)c2nc(N(CCO)CCO)nc(N3CCCCC3)c2n1`, for which the Potency is 112 µM (active) and 100 µM (active). Consider `Cc1cc(CC(=O)O)c(C)n1-c1ccc(Cl)cc1`, for which the activation was -0.347%.
